Test results taken from PubChem BioAssay (EPA / NIEHS).
Values joined by “and” are separate entries in the source; they are usually repeats but may differ in a detail not shown here. Equal values may be shown once. Some structures have more than one record in an assay (separate samples or runs), and their calls can disagree. Active and inactive are the calls of the source. How the source made its calls: active means hit-call score of the fitted dose curve at least 0.9, where 1 is the maximum; inactive means score below 0.9.

These molecules were tested against Aryl hydrocarbon receptor (Homo sapiens) (UniProt P35869) (assay: ATG_Ahr_CIS: Attagene CIS-FACTORIAL HepG2 Assay for human Aryl Hydrocarbon Receptor (Ahr) (AID 2282930)). Conditions: HepG2 AhR cis-factorial reporter transcription; actives raise or lower the signal.
Procedure: ATG_CIS is a cell-based, multiplexed-readout assay that uses HepG2, a human liver cell line, with measurements taken at 24 hours after chemical dosing in a 24-well plate.ATG_Ahr_CIS is one of 52 assay component(s) measured or calculated from the ATG_CIS assay. It is designed to make measurements of mRNA induction, a form of inducible reporter, as detected with fluorescence intensity signals by Reverse transcription polymerase chain reaction (RT-PCR) and Capillary electrophoresis technology.Data from the assay component ATG_Ahr_CIS was analyzed into 1 assay endpoint. This assay endpoint, ATG_Ahr_CIS, was analyzed with bidirectional fitting relative to DMSO as the negative control and baseline of activity. Using a type of inducible reporter, measures of mRNA for gain or loss-of-signal activity can be used to understand the reporter gene at the transcription factor-level as they relate to the gene AHR. Furthermore, this assay endpoint can be referred to as a primary readout, because this assay has produced multiple assay endpoints where this one serves a reporter gene function. To generalize the intended target to other relatable targets, this assay endpoint is annotated to the dna binding intended target family, where the subfamily is basic helix-loop-helix protein.
Human liver HepG2 cells are transiently transfected with multiple reporter transcription units (MRTUs) in 6-well plates using FuGene 6 reagent (Roche; 3 ml FuGene/1 mg DNA). The MRTU constructs are regulated by a cis-regulating element (promoter). […] A major difference between the CIS and TRANS system is that in CIS activities of endogenous TFs are measured, whereas the TRANS assay evaluates changes in activities of exogenous, chimeric NR-Gal4 proteins. […] At the end of 24 hour incubation, total RNA was isolated using TriZol reagent (Invitrogen). The isolated RNA is then reverse-transcribed using oligo(dT) primer and Mo-MLV reverse transcriptase (Invitrogen) with DNAse I (Ambion) treatment for 30 min. The one-tenth of the produced cDNA was amplified by PCR using Taq DNA polymerase (Invitrogen) and two reporter sequence-specific primers. The PCR products were fluorescently labeled by primer extension with 6-arboxyfluorescein (6-FAM) 5'-labeled reporter sequence-specific primer (2 min at 95 C, 20 s at 68 C and 10 min at 72 C) and these products were digested with 5U of HpaI (New England Biolabs) for 2h at 37 C. […] The raw capillary electrophoresis data was processed using Attagraph software (Attagene).

Sequence of Aryl hydrocarbon receptor (Homo sapiens) (P35869 whole entry, looked up): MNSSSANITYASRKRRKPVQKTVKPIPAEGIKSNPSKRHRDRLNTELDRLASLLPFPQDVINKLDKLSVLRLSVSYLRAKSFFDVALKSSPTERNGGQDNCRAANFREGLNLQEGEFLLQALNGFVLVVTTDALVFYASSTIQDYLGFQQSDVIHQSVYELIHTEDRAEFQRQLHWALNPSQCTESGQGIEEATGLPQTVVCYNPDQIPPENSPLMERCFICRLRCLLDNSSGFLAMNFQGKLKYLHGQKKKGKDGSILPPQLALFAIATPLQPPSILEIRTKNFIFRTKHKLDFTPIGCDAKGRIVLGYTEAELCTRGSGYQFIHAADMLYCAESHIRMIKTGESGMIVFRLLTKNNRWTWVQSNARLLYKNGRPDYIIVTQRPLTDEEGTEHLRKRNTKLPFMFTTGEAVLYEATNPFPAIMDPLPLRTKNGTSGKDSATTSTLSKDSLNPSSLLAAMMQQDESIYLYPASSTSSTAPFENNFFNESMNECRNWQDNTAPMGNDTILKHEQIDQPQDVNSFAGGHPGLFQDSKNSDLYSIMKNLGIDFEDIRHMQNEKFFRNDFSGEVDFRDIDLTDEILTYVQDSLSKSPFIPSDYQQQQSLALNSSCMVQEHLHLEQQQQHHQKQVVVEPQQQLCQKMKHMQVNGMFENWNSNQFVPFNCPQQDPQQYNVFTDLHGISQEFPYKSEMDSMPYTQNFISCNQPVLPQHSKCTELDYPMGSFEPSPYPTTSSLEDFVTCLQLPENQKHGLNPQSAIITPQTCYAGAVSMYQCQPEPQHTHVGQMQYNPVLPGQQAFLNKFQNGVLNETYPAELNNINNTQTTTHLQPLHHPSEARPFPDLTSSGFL

| Structure (SMILES) | outcome | AC50 |
| --- | --- | --- |
| CCC(C)(NC(=O)c1cc(Cl)c(C)c(Cl)c1)C(=O)CCl (stereo not given) | inactive |  |
| ClC1C(Cl)C(Cl)C(Cl)C(Cl)C1Cl (stereo not given) | inactive |  |
| CC(C)(C)C(O)/C(=C\c1ccc(Cl)cc1Cl)n1cncn1 (stereo not given) | inactive |  |
| CNC(=O)CSP(=S)(OC)OC | inactive |  |
| O=C(O)C(F)(F)C(F)(F)C(F)(F)C(F)(F)C(F)(F)C(F)(F)C(F)(F)F | inactive |  |
| COc1nn(CSP(=S)(OC)OC)c(=O)s1 | inactive |  |
| CCC(C)(C)C(=O)OC1=C(c2ccc(Cl)cc2Cl)C(=O)OC12CCCCC2 | inactive |  |
| CC[C@H](C)[C@H]1O[C@]2(C=C[C@@H]1C)C[C@@H]1C[C@@H](C/C=C(\C)[C@@H](O[C@H]3C[C@H](OC)[C@@H](O[C@H]4C[C@H](OC)[C@@H](O)[C@H](C)O4)[C@H](C)O3)[C@@H](C)/C=C/C=C3\CO[C@@H]4[C@H](O)C(C)=C[C@@H](C(=O)O1)[C@]34O)O2 (tested in a mixture with another compound) | inactive |  |
| O=C(O)CCCOc1ccc(Cl)cc1Cl | inactive |  |
| Oc1cc(Cl)ccc1Oc1ccc(Cl)cc1Cl | inactive | 5.97 µM (active) |
| CNC(=O)Oc1ccccc1OC(C)C | inactive |  |
| CCN(CC)C(=O)SCc1ccc(Cl)cc1 | inactive |  |
| CC1(c2ccc(Oc3ccccc3)cc2)OC(=O)N(Nc2ccccc2)C1=O (stereo not given) | inactive |  |
| CC1(C)C(C=C(Cl)Cl)C1C(=O)OC(C#N)c1ccc(F)c(Oc2ccccc2)c1 (stereo not given) | inactive |  |
| COC(=O)c1ccccc1CS(=O)(=O)NC(=O)Nc1nc(OC)cc(OC)n1 | inactive |  |
| COc1cc(OC)nc(NC(=O)NS(=O)(=O)c2cc(NC=O)ccc2C(=O)N(C)C)n1 | inactive |  |
| CCS(=O)(=O)c1cccnc1S(=O)(=O)NC(=O)Nc1nc(OC)cc(OC)n1 | inactive |  |
| O=S(=O)(O)C(F)(F)C(F)(F)C(F)(F)C(F)(F)C(F)(F)C(F)(F)C(F)(F)C(F)(F)F | inactive | 180 µM (active) and 40.3 µM (active) |
| CCOCN(C(=O)CCl)c1c(C)cccc1CC | inactive |  |

| Structure (SMILES) | outcome | AC50 |
| --- | --- | --- |
| COC(=O)c1ccccc1S(=O)(=O)NC(=O)N(C)c1nc(C)nc(OC)n1 | inactive |  |
| O=C(NC(=O)c1c(F)cccc1F)Nc1ccc(OC(F)(F)C(F)OC(F)(F)F)c(Cl)c1 (stereo not given) | inactive |  |
| CNC(=O)/C=C(\C)OP(=O)(OC)OC | inactive |  |
| Clc1ccccc1-c1nnc(-c2ccccc2Cl)nn1 | inactive |  |
| N#Cc1c(Cl)c(Cl)c(Cl)c(C#N)c1Cl | inactive |  |
| OCCOc1ccccc1 | inactive |  |
| Cc1cc(C)nc(NC(=O)NS(=O)(=O)c2ccccc2C(=O)OC2COC2)n1 | inactive |  |
| CN1CSC(=S)N(C)C1 | inactive |  |
| O=[N+]([O-])c1c(Cl)c(Cl)c(Cl)c(Cl)c1Cl | inactive |  |
| [2H]C1([2H])[n+]2ccccc2-c2cccc[n+]2C1([2H])[2H] | inactive |  |
| COP(=O)(OC)OC=C(Cl)Cl | inactive |  |
| COP(=S)(OC)Oc1ccc([N+](=O)[O-])cc1 | inactive |  |
| O=S1OCC2C(CO1)C1(Cl)C(Cl)=C(Cl)C2(Cl)C1(Cl)Cl (stereo not given) | inactive |  |
| C[C@H]1[C@H](c2ccc(Cl)cc2)SC(=O)N1C(=O)NC1CCCCC1 | inactive |  |
| CCOC1Oc2ccc(OS(C)(=O)=O)cc2C1(C)C (stereo not given) | inactive |  |
| Oc1ccc(Cl)cc1Cc1ccccc1 | inactive |  |
| COC(=O)c1ccccc1S(=O)(=O)NC(=O)Nc1nc(C)nc(OC)n1 | inactive |  |
| CCC(C)Nc1c([N+](=O)[O-])cc(C(C)(C)C)cc1[N+](=O)[O-] (stereo not given) | inactive |  |
| CC(C)N(C(=O)COc1nnc(C(F)(F)F)s1)c1ccc(F)cc1 | inactive |  |
